# BAZ2B block = qHTS Assay for Inhibitors of BAZ2B; Potency, µM (titrated, usually from 114 µM), usual class: inhibitors; AID 504333, 2011; AlphaScreen BAZ2B-H3K14Ac peptide displacement; actives 4.4% (n = 360,000); Bromodomain adjacent to zinc finger domain protein 2B (Homo sapiens), Q9UIF8; further: nearly all actives have a fitted effect of over 60% in size
#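 AlphaScreen displacement: compounds (up to 110uM) incubated 30 min at room temperature with a preformed 50 nM BAZ2B/50 nM biotinylated H3K14Ac peptide complex in PBS pH 7.4 with Tween-20. Donor and acceptor beads at 10 ug/mL final added, 20 min light-protected before reading.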
# HP1b chromo inh = HTS for Inhibitors of HP1-beta Chromodomain Interactions with Methylated Histone Tails; AlphaScreen HP1-beta / biotin-H3K9me3 peptide binding; Potency, µM (doses to about 114 µM), usual class: inhibitors; actives 0.56% (n = 390,000); AID 540317, 2011; further: nearly all actives have a fitted effect of over 70% in size
# Target sequence (P83916 whole entry, looked up): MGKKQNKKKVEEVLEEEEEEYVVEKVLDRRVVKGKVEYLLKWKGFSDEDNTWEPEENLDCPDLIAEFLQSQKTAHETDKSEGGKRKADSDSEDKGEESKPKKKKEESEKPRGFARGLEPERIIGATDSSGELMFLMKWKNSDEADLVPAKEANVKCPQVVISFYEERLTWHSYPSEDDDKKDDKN
#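 AlphaScreen: HP1-beta (50 nM) preformed 30 min with biotin-H3(1-18)K9me3 peptide (50 nM) in PBS pH 7.4, 0.01% Tween-20. Compound added for 30 min at RT, then streptavidin donor/nickel chelate acceptor beads (10 ug/mL) for 30 min.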
# JMJD2A Tudor = qHTS Assay for Inhibitors of JMJD2A-Tudor Domain | Lysine-specific demethylase 4A (Homo sapiens), O75164 | actives 4.4% (n = 390,000) | AlphaScreen JMJD2A-Tudor / H3K4me3 peptide binding | Potency, µM (series often up to 114 µM), usual class: inhibitors; further: nearly all actives have a fitted effect of over 50% in size
# L3MBTL1 inh = qHTS Assay for the Inhibitors of L3MBTL1; actives 0.66% (n = 230,000); Potency, µM (titrated, usually from 57.1 µM), hits mostly inhibitors; AlphaScreen L3MBTL1–H3K9me1 peptide binding; Lethal(3)malignant brain tumor-like protein 1 (Homo sapiens), Q9Y468; AID 485360, 2010; further: nearly all actives have a fitted effect of over 60% in size
#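 AlphaScreen assay: L3MBTL1 (50 nM final) was preincubated 30 min at room temperature with biotinylated H3(1-15)K9me1 peptide (75 nM final), then 30 min with library compounds; streptavidin donor and nickel chelate acceptor beads (10 ug/mL final) added, 30 min dark.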
# G9a inh = qHTS Assay for Inhibitors of Histone Lysine Methyltransferase G9a | Histone-lysine N-methyltransferase EHMT2 (Homo sapiens), Q96KQ7 | G9a H3K9 monomethylation, AlphaScreen, 2 h | Potency, µM (top dose mostly 102 µM), usual class: inhibitors | actives 8.8% (n = 350,000) | AID 504332, 2011; further: nearly all actives have a fitted effect of over 75% in size
# Target sequence (Q96KQ7 913-1193 limits assumed): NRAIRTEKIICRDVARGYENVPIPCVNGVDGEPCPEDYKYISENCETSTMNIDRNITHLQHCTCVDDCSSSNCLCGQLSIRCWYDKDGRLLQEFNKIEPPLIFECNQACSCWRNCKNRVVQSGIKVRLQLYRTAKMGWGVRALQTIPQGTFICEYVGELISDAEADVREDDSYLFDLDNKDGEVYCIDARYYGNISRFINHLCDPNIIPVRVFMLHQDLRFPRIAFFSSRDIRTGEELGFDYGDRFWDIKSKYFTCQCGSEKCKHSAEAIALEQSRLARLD
#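 G9a (20 nM) was preincubated 15 min with compound, then reacted 2 h at room temperature with 500 nM biotin-H3K9 peptide and 20 µM SAM. Monomethyl-H3K9 detected by AlphaScreen using anti-H3K9me1 antibody.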
# A number is an active result; 0 = inactive; ? = inconclusive; - = no result shown; ! = not confirmed by another sample; [ ] = another dose, or the depositor's remark. An excerpt weighted towards active compounds, which were near 11% of everything screened. The call rests on the fitted dose curve; in most records, active means well fitted inhibition curve with a large enough effect; inconclusive means small, poorly fitted or top-dose-only effect; inactive means no such curve, though single readings can be large or run the other way.
SMILES,BAZ2B block,HP1b chromo inh,JMJD2A Tudor,L3MBTL1 inh,G9a inh
C#CCOCCOCCOCCNc1nc(N2CCN(C(=O)[C@H](CCCCN)n3cc(CN)nn3)CC2)nc(N2CCN(C(=O)[C@H](CCCN=C(N)N)n3cc(C(N)[C@H](C)CC)nn3)CC2)n1 (some centres not stated),-,0,79.4µM,0,-
COc1ccc(/C=C(/NC(=O)c2ccccc2)C(=O)N2CCOCC2)cc1OC,0,0,0,-,0
CCN(c1ccccc1)S(=O)(=O)c1ccc(Cl)c(NC(=O)CN(C)C2CCN(C)CC2)c1,22µM,?,?,-,11µM
O=C(NNc1ccccc1)c1sc2ccccc2c1Cl,-,0,0,-,-
CC(O)CNCCCOc1ccc(Cl)cc1C(C)(C)C (configuration not stated),?,?,0.891µM,0,-
c1ccn2c(c1)nc1c2nc2ccccn21,0,0,0,0,0
Fc1ccc(-n2ncc3c(N4CCC(Cc5ccccc5)CC4)ncnc32)cc1,0,0,0,-,0
N#CCCn1cc(C(=O)CN2C(=O)C(=O)N(C3CCCC3)C2=O)c2ccccc21,0,0,0,0,50µM
O=C(NCc1n[nH]c(=S)n1-c1ccc(F)cc1)c1ccc(S(=O)(=O)N2CCOCC2)cc1,0,0,13µM,-,14µM
COc1ccc(CCNC(=O)Cn2cc(S(=O)(=O)Cc3ccccc3F)c3ccccc32)cc1OC,0,0,0,-,0
NS(=O)(=O)c1ccc(NC(=S)NC(=O)C2CCCC2)cc1,0,0,0,-,71µM
CCN1C(=O)C(Cc2nc3ccccc3c(=O)n2C)c2cc(C)ccc21 (configuration not stated),0,0,0,-,0
CN(C)CCNc1cc(-c2ccncc2)nc2ccccc12,?,0,0,0,22µM
CC(=O)c1cc(C(=O)Nc2ccccc2C(=O)O)oc1C,0,0,56µM,?,50µM
COc1ccc(N=Nc2cc(OC)c(N)cc2OC)cc1,-,50.1µM,44.7µM,-,-
COc1ccccc1-c1nc(NC(C)=O)n[nH]1,0,0,0,0,0
COCCOC(=O)C1=C(C)N(c2ccccc2)C(=S)NC1c1ccccc1C(F)(F)F (configuration not stated),0,0,?,0,0
CCCCCC(CC(=O)NO)C(=O)NC(C(=O)N1CCCC1CO)C(C)C (configuration not stated),0,0,0,0,?
O=C1c2oc3ccc(Cl)cc3c(=O)c2C(c2cccc(Br)c2)N1CCO (configuration not stated),0,0,0,0,50.1µM
CCN(C(=O)c1cc2c(=O)oc3ccccc3c2s1)c1ccc(C)c(C)c1,0,0,0,-,0
COc1ccc(Cl)cc1NCc1nnc2n1CCCCC2,0,0,0,-,0
COc1ccccc1Nc1nc(N)nc(CN2CCCCCC2)n1,12.6µM,0,0[11.4 µM],?,?
Cc1nc(-c2ccc(Cl)cc2)sc1CCNC(=O)C(=O)Nc1ccc2c(c1)OCO2,0,0,0,-,0
O=C1NC(c2ccccc2)=C(c2ccc3ccccc3n2)C(c2ccncc2)N1 (configuration not stated),0,0,0,0,50.1µM
Cc1ccc(-n2nc3ccc(N)cc3n2)c(C)c1,?,0,0,0,-
SMILES,BAZ2B block,HP1b chromo inh,JMJD2A Tudor,L3MBTL1 inh,G9a inh
COc1ccc(CCNC(=O)CSCc2ccc([N+](=O)[O-])cc2)cc1OC,0,?,20µM,0,0
CC(CNc1nc2ccccc2c2nc(-c3ccccc3)nn12)c1ccccc1 (configuration not stated),0,0,0,-,0
CCOc1ccc2c(c1)NC(c1ccc(OCC)c(OCC)c1)=NC(c1ccc(F)cc1)=N2,?,?,25.1µM,-,11.2µM
CCCOc1ccc(C2c3c(-c4ccccc4O)n[nH]c3C(=O)N2CCc2ccccc2)cc1OCC (configuration not stated),0,0,0,-,0
O=C(Nc1ccccc1C(=O)O)c1ccc(Br)o1,0,0,0,0,?
CCOC(=O)c1[nH]c2ccc(OC)cc2c1NC(=S)N1CCN(c2ccccc2OC)CC1,0,0,?,0,79µM
O=C(O)/C=C\C(=O)NCc1cccnc1,0,0,0,0,?
CCOCc1cc(CN2CCN(c3ccccc3OC)CC2)c(O)c2ncccc12,5.6µM,0,22µM,-,0
CCCCC(CCC(=O)O)(C(=O)OCC)c1csc(Nc2ccc(OCC)cc2)n1 (configuration not stated),?,0,0,0,31.6µM
CCOC(=O)c1c(NC(=O)c2noc3c2CC(C(C)(C)C)CC3)sc2c1CCCC2 (configuration not stated),0,?,79.4µM,-,2µM
Cc1ccccc1-c1nc(CN2CCN(C(=O)c3ccco3)CC2)c(C)o1,0,0,0,-,50.1µM
O=C(NCc1ccc(F)cc1F)Nc1cnccc1C(F)(F)F,0,0,0,-,0[12.7 µM]
O=C(Nc1nc2ccccc2[nH]1)c1cccc(Cl)c1,0,0,0,0,-
COc1ccc(C(=S)N2CCOCC2)cc1OC(=O)c1ccccc1Cl,0,?,?,-,11.2µM
CN(C)CCCn1c(SCC(=O)Nc2nc(-c3cccc(Br)c3)cs2)nc2ccccc2c1=O,?,?,40µM,-,?
Cc1ccc(CSCC(=O)N/N=C/c2ccc(OCC(=O)Nc3ccc(C)cc3)cc2)cc1,?,0,?,-,18µM
CC[n+]1c(-c2ccc(C)cc2)csc1Nc1c(C)n(C)n(-c2ccccc2)c1=O,?,?,?,0,8.9µM
COc1ccc(CCNC(=O)C(=O)Nc2nccs2)cc1OC,0,0,79µM,0,?
CCCN1CNc2c(c(=O)[nH]c(=S)n2CCc2cc(C)ccc2C)C1,-,0,0,-,-
CCC1=C(c2ccc(C)cc2)S(=O)(=O)N=C1N1CCC(C(=O)N2CCCCC2)CC1,0,?,0,-,0
Cc1cccc(-n2ccnc2SCC(=O)Nc2cccc3ccccc23)c1,15.8µM,?,31.6µM,-,12.6µM
O=C(CCN1C(=O)C2CC=C(Cl)CC2C1=O)N1CCCCC1 (configuration not stated),0,0,?,0,11µM
CCCCN(C)C(=O)Cn1cnc2sc(C)c(S(=O)(=O)N3CCC(C)CC3)c2c1=O,0,0,0,-,0
CCOc1cc(NCc2ccccc2)c2ncn(C(C)C)c2c1,-,?,50.1µM,?,-
Cn1c(CSCCOc2ccccc2)n[nH]c1=S,0,0,6.3µM,0,10µM
c1ccc(COc2ccc(OCCCNC3CCCC3)cc2)cc1,45µM,0,5µM,-,?
COc1ccc(CCN2CC(C(=O)N3CCC(O)(c4ccccc4)CC3)CCC2=O)cc1 (configuration not stated),0,0,0,-,-
O=C(CC1C=Cc2ccccc2N1C(=O)c1ccccc1)c1ccccc1 (configuration not stated),0,0,0,-,0
Cc1ccc(NC(=O)C2CCCN2S(=O)(=O)c2ccc(-c3ccc(=O)[nH]n3)s2)c(C)c1 (configuration not stated),0,0,0,-,0

# Compound activity deposited in PubChem BioAssay by National Center for Advancing Translational Sciences (NCATS).
